# Screen size: about 5,700 compounds; about 85 (1%) were called active. Cut-off read from the data, not from the text of the source: active = p53-positive nuclei above about 36% (passing the limit was not always enough); inactive = the rest. The entries come from a sample that favours actives as a whole.
# How the values were obtained:
# [1] = p53 stabilisation in HPV-positive human cells, imaging, p53-positive nuclei imaging, 24 h, 48 h (AID 1508601); details: 24/48 h
# [2] = target: Cellular tumor antigen p53 (Homo sapiens) (UniProt P04637); assay: as above; details: 24/48 h, stronger effect = higher value
# [3] = measured here: cell number at 24 h, Library stock concentration: 80 uM
# [4] = measured here: cell number at 24 h, Library stock concentration: 400 uM
# [5] = measured here: cell number at 24 h, Library stock concentration: 2 mM
# [6] = measured here: cell number at 24 h, Library stock concentration: 10 mM
# [7] = measured here: cell number at 48 h, Library stock concentration: 80 uM
# [8] = measured here: cell number at 48 h, Library stock concentration: 400 uM
# [9] = measured here: cell number at 48 h, Library stock concentration: 2 mM
# [10] = measured here: cell number at 48 h, Library stock concentration: 10 mM
# [11] = Library stock concentration: 80 uM
# [12] = Library stock concentration: 400 uM
# [13] = Library stock concentration: 2 mM
# [14] = Library stock concentration: 10 mM
# [15] = measured here: p53 positive nuclei at 24 h, Library stock concentration: 80 uM
# [16] = measured here: p53 positive nuclei at 24 h, Library stock concentration: 400 uM
# [17] = measured here: p53 positive nuclei at 24 h, Library stock concentration: 2 mM
# [18] = measured here: p53 positive nuclei at 24 h, Library stock concentration: 10 mM
# [19] = measured here: cell number at 24 h, Library stock concentration: 3.33 mM
# [20] = measured here: cell number at 48 h, Library stock concentration: 3.33 mM
# [21] = Library stock concentration: 3.33 mM
# [22] = measured here: p53 positive nuclei at 24 h, Library stock concentration: 3.33 mM
# [23] = measured here: cell number at 24 h, concentration not given here
# [24] = measured here: cell number at 48 h, concentration not given here
# [25] = measured here: p53 positive nuclei at 24 h, concentration not given here
# Chain of Cellular tumor antigen p53 (Homo sapiens) (P04637 whole entry, looked up): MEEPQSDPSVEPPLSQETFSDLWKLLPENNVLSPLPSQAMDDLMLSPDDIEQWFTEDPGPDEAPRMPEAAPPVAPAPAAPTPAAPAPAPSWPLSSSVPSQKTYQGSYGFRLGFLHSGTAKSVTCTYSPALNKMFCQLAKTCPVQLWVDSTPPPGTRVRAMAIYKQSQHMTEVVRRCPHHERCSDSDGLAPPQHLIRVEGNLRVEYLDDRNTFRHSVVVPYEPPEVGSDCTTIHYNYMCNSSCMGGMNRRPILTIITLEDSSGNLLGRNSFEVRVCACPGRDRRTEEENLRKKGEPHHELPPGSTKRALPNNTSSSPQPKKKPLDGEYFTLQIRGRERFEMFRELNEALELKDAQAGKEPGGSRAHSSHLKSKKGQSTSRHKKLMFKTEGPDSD
smiles,measurement,setting,value
O=Nc1c(O)[nH]c2c(Cl)c(Cl)ccc12,"nuclei count, normalised",[1]; [3],111%
same,"nuclei count, normalised",[1]; [4],99.5%
same,"nuclei count, normalised",[1]; [5],83.2%
same,"nuclei count, normalised",[1]; [6],73.5%
same,"nuclei count, normalised",[1]; [7],109%
same,"nuclei count, normalised",[1]; [8],99%
same,"nuclei count, normalised",[1]; [9],54.9%
same,"nuclei count, normalised",[1]; [10],33.7%
same,"p53-positive nuclei, normalised",[2]; [11],0.16% (inactive)
same,"p53-positive nuclei, normalised",[2]; [12],-0.101% (inactive)
same,"p53-positive nuclei, normalised",[2]; [13],48.3% (inactive)
same,"p53-positive nuclei, normalised",[2]; [14],84.3% (active)
same,"p53-positive nuclei, normalised",[2]; [15],0.217%
same,"p53-positive nuclei, normalised",[2]; [16],0.0912%
same,"p53-positive nuclei, normalised",[2]; [17],2.93%
same,"p53-positive nuclei, normalised",[2]; [18],8.66%
CC(C)C(=O)Oc1ccc(CO)cc1C(CCN(C(C)C)C(C)C)c1ccccc1 (stereo unspecified),"nuclei count, normalised",[1]; [19],113%
same,"nuclei count, normalised",[1]; [20],108%
same,"p53-positive nuclei, normalised",[2]; [21],-0.0601% (inactive)
same,"p53-positive nuclei, normalised",[2]; [22],-0.451%
CCCCC[C@H](O)/C=C/[C@@H]1[C@H](CCCCCCC(=O)O)[C@H](O)C[C@H]1O,"nuclei count, normalised",[1]; [23],103%
same,"nuclei count, normalised",[1]; [24],107%
same,"p53-positive nuclei, normalised",[2]; concentration not given here,-0.142% (inactive)
same,"p53-positive nuclei, normalised",[2]; [25],-0.0664%
O=C1C(c2c(O)[nH]c3ccccc23)=Nc2ccccc21,"nuclei count, normalised",[1]; [19],97.7%
same,"nuclei count, normalised",[1]; [20],95.2%
same,"p53-positive nuclei, normalised",[2]; [21],0.364% (inactive)
same,"p53-positive nuclei, normalised",[2]; [22],-0.221%
O=Nc1c(-c2c(O)[nH]c3cc(Br)ccc23)[nH]c2ccccc12,"nuclei count, normalised",[1]; [3],102%
same,"nuclei count, normalised",[1]; [4],111%
same,"nuclei count, normalised",[1]; [5],106%
same,"nuclei count, normalised",[1]; [19],116%
same,"nuclei count, normalised",[1]; [6],63.9%
same,"nuclei count, normalised",[1]; [23],104%
same,"nuclei count, normalised",[1]; [7],106%
same,"nuclei count, normalised",[1]; [8],106%
same,"nuclei count, normalised",[1]; [9],91.1%
same,"nuclei count, normalised",[1]; [20],101%
same,"nuclei count, normalised",[1]; [10],46.7%
same,"nuclei count, normalised",[1]; [24],113%
same,"p53-positive nuclei, normalised",[2]; [11],-0.018% (inactive)
same,"p53-positive nuclei, normalised",[2]; [12],0.858% (inactive)
same,"p53-positive nuclei, normalised",[2]; [13],4.32% (inactive)
same,"p53-positive nuclei, normalised",[2]; [21],1.69% (inactive)
same,"p53-positive nuclei, normalised",[2]; [14],89.3% (active)
same,"p53-positive nuclei, normalised",[2]; concentration not given here,0.377% (inactive)
same,"p53-positive nuclei, normalised",[2]; [15],-0.0496%
same,"p53-positive nuclei, normalised",[2]; [16],0.519%
same,"p53-positive nuclei, normalised",[2]; [17],1.14%
same,"p53-positive nuclei, normalised",[2]; [22],0.53%
same,"p53-positive nuclei, normalised",[2]; [18],71.9%
same,"p53-positive nuclei, normalised",[2]; [25],0.0936%
O=C1Cc2c([nH]c3ccc(Br)cc23)-c2ccccc2N1,"nuclei count, normalised",[1]; [23],97.1%
same,"nuclei count, normalised",[1]; [24],104%
same,"p53-positive nuclei, normalised",[2]; concentration not given here,-0.0157% (inactive)
same,"p53-positive nuclei, normalised",[2]; [25],0.0601%

# From PubChem BioAssay AID1508601 (ICCB-Longwood Screening Facility, Harvard Medical School, 2020)
